Source: PubChem (National Center for Advancing Translational Sciences (NCATS))
Hits are enriched below; roughly 12% of the tested compounds scored in any of these assays.
HP1b chromo inh: HP1-beta chromodomain-methylated histone interaction inhibition. AlphaScreen HP1-beta / biotin-H3K9me3 peptide binding. Potency, µM (highest dose often 114 µM), without a hit: top-dose activity change, negative = inhibition, usual class: inhibitors. 390,000 compounds, 0.56% hits. AID 540317; further: nearly all actives have a fitted effect of over 70% in size
Target sequence (P83916 whole entry, looked up): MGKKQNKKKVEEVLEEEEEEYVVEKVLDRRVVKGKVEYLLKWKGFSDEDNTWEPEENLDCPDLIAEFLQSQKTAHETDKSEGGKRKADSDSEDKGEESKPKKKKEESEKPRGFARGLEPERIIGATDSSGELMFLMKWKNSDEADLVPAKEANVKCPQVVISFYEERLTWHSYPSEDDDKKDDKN
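Compound inhibition of the preformed complex between 50 nM HP1-beta and 50 nM biotinylated H3K9me3 peptide was read by AlphaScreen. Buffer was PBS pH 7.4 with 0.01% Tween-20. Incubations ran 30 min at room temperature, with 10 ug/mL donor/acceptor beads.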
G9a inh: G9a (human) methyltransferase inhibition; Q96KQ7; G9a H3K9 monomethylation, AlphaScreen, 2 h; Potency, µM (series often up to 102 µM), for inactives: top-dose activity, negative = inhibition, actives largely listed as inhibitors; 350,000 compounds, 8.8% hits; further: on the % scale 0 is the no-effect control and ±100 the full control effect; nearly all actives have a fitted effect of over 75% in size
Target sequence (Q96KQ7 913-1193 limits assumed): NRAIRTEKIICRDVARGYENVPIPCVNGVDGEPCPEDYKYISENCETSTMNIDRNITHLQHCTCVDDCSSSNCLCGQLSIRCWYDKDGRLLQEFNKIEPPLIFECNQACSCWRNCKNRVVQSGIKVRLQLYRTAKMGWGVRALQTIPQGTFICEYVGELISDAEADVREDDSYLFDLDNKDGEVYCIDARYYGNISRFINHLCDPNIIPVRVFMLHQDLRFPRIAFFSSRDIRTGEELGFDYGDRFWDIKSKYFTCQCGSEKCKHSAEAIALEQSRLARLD
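Methyltransferase reactions run at room temperature for 2 h (20 nM enzyme, 500 nM biotin-H3K9 peptide, 20 uM SAM) after a 15 min compound preincubation; product detected by AlphaScreen beads and anti-H3K9me1 antibody.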
JMJD2A Tudor: blocks the human JMJD2A Tudor domain; O75164; AlphaScreen JMJD2A-Tudor / H3K4me3 peptide binding; Potency, µM (titrated, usually from 114 µM), for the others: at the highest dose activity change, negative = inhibition, hits mostly inhibitors; 390,000 compounds, 4.4% hits; AID 504339; further: on the % scale 0 is the no-effect control and ±100 the full control effect; nearly all actives have a fitted effect of over 50% in size
BAZ2B block: BAZ2B (human) inhibition. Q9UIF8. AlphaScreen BAZ2B-H3K14Ac peptide displacement. Potency, µM (highest dose often 114 µM), inactives show at the highest dose activity change, negative = inhibition, most hits filed as inhibitors. 360,000 compounds, 4.4% hits. AID 504333; further: on the % scale 0 is the no-effect control and ±100 the full control effect; nearly all actives have a fitted effect of over 60% in size
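BAZ2B 50 nM plus b-H3(5-23)K14Ac 50 nM, PBS pH 7.4/0.01% Tween-20, 30 min RT; compound added (max 110 uM), 30 min RT; streptavidin donor/Ni-chelate acceptor beads 10 ug/mL final, 20 min dark; AlphaScreen read.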
Sfp inh: blocks B. subtilis Sfp PPTase activity; Potency, µM, for the others: largest response in the series, negative = inhibition, usual class: inhibitors; AID 1490; Biochemical Sfp PPTase activity, qHTS; 310,000 compounds, 3.5% hits;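 further: the enzyme is Sfp with the accession as filed and its product quenches rhodamine fluorescence; 0% = enzyme reaction without inhibitor and -100% = no enzyme wells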
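With Hepes-Na pH 7.6 buffer containing 10 mM MgCl2, Sfp (15 nM) modified BHQ-2-YbbR (12.5 uM) using rhodamine-CoA (5 uM). Two reads 30 minutes apart at 525/598 nm yielded each well's rate.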
Starred values were filed as active, the others as inactive; ? = inconclusive; / = no result shown; ! = a repeat was not active; [ ] = another dose, or the depositor's remark. The call rests on the fitted dose curve; in most records, active means well fitted curve in the direction sought with a large enough effect; inconclusive means small, poorly fitted or top-dose-only effect, or another doubt; inactive means no such curve, though single readings can be large; an effect the other way counts as inactive or inconclusive. Potency means the concentration at half of the fitted maximal effect.

SMILES | HP1b chromo inh | G9a inh | JMJD2A Tudor | BAZ2B block | Sfp inh
CCN(CC)CCN1c2ccccc2Sc2ccccc21 | 44.7µM* | ? | 2.82µM* | 70.8µM* | -15.6%
Cc1cccc(-c2nc3c4ccccc4nc(NCc4ccccc4Cl)n3n2)c1 | 75.6% | 55.0%[59 µM] | 2.9% | ? | /
O=C(COc1ccccc1)Nc1nnc(SCc2cc(=O)n3cc(Cl)ccc3n2)s1 | 18.0%[57 µM] | 2.0%[59 µM] | -12.0% | 2.5% | /
Cc1cc(CN2CCN(c3cccc(C)c3C)CC2)cs1 | 77.0% | -2.0%[59 µM] | -14.7% | -0.4% | /
Nc1ccc(N2CCCCC2)c(S(=O)(=O)Nc2ccccc2Cl)c1 | ? | 14.1µM* | ? | ? | 28.2µM*
Cc1onc(-c2ccccc2)c1C(=O)NC(=S)NNC(=O)c1cccnc1 | -1.1% | ? | -1.7% | 6.1% | 9.5%
O=C(Cn1cc(COc2cc(F)cc(F)c2)nn1)c1ccc(O)cc1 | 31.2% | / | -17.3% | / | /
O=C(CNCC1CCCCC1)Nc1ccc(OC(F)(F)F)cc1 | -25.0% | 8.91µM* | 3.55µM* | 50.1µM* | -10.8%
CCCCN(CCCC)CC(O)COc1ccc(Br)cc1 (centres undefined) | ? | 7.94µM* | 1.41µM* | 31.6µM* | -22.4%
CCOC(=O)OCC1OC(C#Cc2ccccc2)C=CC1Oc1cccc(N(C)C)c1 (centres undefined) | / | / | / | / | -5.0%
Cc1cccc(C(=O)Nc2onc(C)c2C#N)c1 | 0.5% | / | 89.1µM* | ? | 8.6%
Cc1ccc([N+](=O)[O-])cc1NC(=O)c1ccc(CSc2ccccc2)cc1 | 25.3% | ? | -11.7% | -4.8% | 31.6µM*
COc1cc(-n2nnnc2SC)c(OC)cc1Cl | 30.4% | 9.6% | -3.7% | -4.9% | 23.8%
COc1ccccc1NC(=S)NC(=O)c1ccc(-c2ccc(Cl)cc2)o1 | 10.7% | -5.0% | -22.1% | 9.8%[57.1 µM] | 17.8µM*
CC(C)CNC(=O)C1Nc2ccccc2C2C=CCC12 (centres undefined) | -12.7% | / | ? | / | /
COc1ccc2c(c1)c1ncn(Cc3ccco3)c(=O)c1n2C | 29.3% | 1.2%[0.501 µM] | -20.5%[57.1 µM] | 56.4% | 17.8µM*
O=C(c1ccc(-c2ccc([N+](=O)[O-])cc2Cl)o1)N1CCOCC1 | 22.4% | 44.7µM* | -5.6% | -34.6% | 39.8µM*
O=C(c1csc(Nc2cccc3ccccc23)n1)N1CCCC1 | 15.9% | -12.6%[59 µM] | -27.3% | 39.8µM* | -27.3%
CCCc1ccc(OCC(=O)Nc2scc(-c3cccs3)c2C(=O)OC)cc1 | 1.4% | ? | -2.6% | 7.1% | /
O=C(O)C(CCc1ccccc1)N1C(=O)c2ccccc2C1=O (centres undefined) | 30.3% | / | -1.4% | / | /
O=C(O)c1cc(N/N=C/c2ccc(N3CCOCC3)s2)ccc1Cl | ? | 2.24µM* | 44.7µM* | 50.1µM* | 56.2µM*
O=c1c(CCc2ccccc2)nc2cnc(N3CCOCC3)nc2n1Cc1cccs1 | / | 7.1%[0.501 µM] | / | / | 11.8%
N#Cc1nc(-c2cccs2)oc1NCc1ccco1 | -19.5% | -32.8%[59 µM] | ? | ? | -12.1%
O=C(Nc1ccc(Cl)cc1)C1CCCN(S(=O)(=O)c2ccc3[nH]c(=O)ccc3c2)C1 (centres undefined) | 76.8% | 7.8%[59 µM] | -3.7% | 3.6% | /
CCc1ccc(CN(Cc2cccnc2)C(=O)/C=C/c2ccc(OC)cc2)cc1 | 0.1% | 50.1µM* | -28.0% | -23.9% | ?
SMILES | HP1b chromo inh | G9a inh | JMJD2A Tudor | BAZ2B block | Sfp inh
COc1cccc(C(=O)Nc2c3c(nc4c2CCC4)CCCC3)c1 | 31.6% | -2.9%[59 µM] | -5.0% | -3.8% | 11.2%
C=CCn1c(-c2ccc(OC)c(OC)c2)n[nH]c1=S | 13.5% | -13.2%[59 µM] | 25.1µM* | -7.8% | 79.4µM*
Cc1ccc(C2=NN(C(=O)c3ccccc3F)C(c3ccccc3F)C2)cc1 (centres undefined) | -17.9% | 15.8µM* | -19.3% | -37.6% | 50.1µM*
COc1ccc(CNc2oc(COc3cccc(C)c3)nc2C#N)cc1 | ? | 5.01µM* | ? | 14.1µM* | /
CCOC(=O)CC1=C(C(=O)OCC)C(c2ccc(OC)cc2OC)C(C#N)=C(N)O1 (centres undefined) | 14.4% | 56.2µM* | -27.3% | -34.6% | 79.4µM*
O=C(O)c1ccc(Cl)c(S(=O)(=O)Nc2ccc(S(=O)(=O)Nc3cccc(Cl)c3)cc2)c1 | -1.8% | 56.2µM* | -5.7% | -33.3% | 16.2%
C=CCSC(=S)NC1CCS(=O)(=O)C1 (centres undefined) | 31.3% | 50.1µM* | -0.7% | 8.6% | -21.1%
Cc1ccc(C(OCC(O)CNCc2ccc(F)cc2)c2ccccc2)cc1 (centres undefined) | -34.3% | ? | 79.4µM* | 39.8µM* | ?
Cc1ccc(C)c(NC(=O)CN2C(=O)CCc3ccccc32)c1 | -6.8% | ? | ? | 79.4µM* | /
CC(C)CCC(CCN1CCCC1)c1ccc2c(c1)OCO2 (centres undefined) | ? | -3.5% | 1.41µM* | -35.4% | -21.0%
CC(Cc1cccc(C(F)(F)F)c1)NCCOC(=O)c1ccccc1 (centres undefined) | 30.8% | 12.6µM*! | -1.4% | 0.3% | -4.6%
CN(CCOc1ccc(C[C@H](Nc2ccccc2C(=O)c2ccccc2)C(=O)O)cc1)c1ccccn1 | / | ? | / | / | 1.1%
Cc1cccc(CSc2ncccc2C(=O)O)c1 | 42.3% | 11.2µM* | 50.1µM* | -27.6% | ?
O=S(=O)([O-])CCC[n+]1c(SCCCS(=O)(=O)O)sc2ccc(Cl)cc21 | 59.3% | 25.1µM* | 79.4µM* | ? | 3.16µM*
CCOC(=O)/C(=C\c1ccccc1)C(=O)c1cc(C(C)=O)c(Nc2ccccc2)s1 | 14.5% | ? | -12.3% | -7.1% | -6.6%
CC(C)CC(=O)Nc1ccc(C(=O)COc2ccc(-c3nnco3)cc2)cc1 | -23.4% | -2.1%[59 µM] | 79.4µM* | 2.6% | 3.4%
Nc1c(C(=O)O)cnc2c(-c3ccc(Cl)cc3)cnn12 | -3.8% | ? | 28.2µM* | 28.2µM* | -5.0%
Cc1ccc(S(=O)(=O)c2nc(C(C)(C)C)oc2N2CCOCC2)cc1 | 50.1µM* | 8.91µM* | 35.5µM* | 0.2% | 28.2µM*
O=S(=O)(/N=C(\c1ccccc1)N1CCOCC1)c1cccs1 | 48.8% | 8.8%[12.7 µM] | -9.4% | 7.3% | 18.5%
Cc1cc(N2C(=O)C(O)=C(C(=O)c3cc4ccccc4o3)C2c2cccs2)no1 (centres undefined) | -2.0%[57 µM] | 35.5µM* | ? | ? | -1.4%
O=C1CCCC(O)=C1N=Nc1c(Cl)cc(Cl)cc1Cl | 10.1% | 8.91µM* | ? | 50.1µM* | -14.4%
COc1ccc(NC(=O)Cn2c(SCc3cccc(Cl)c3)nc3ccncc32)c(OC)c1OC | 15.5% | ? | -20.1% | ? | /
CCCN1CCC(=O)N(C(CSc2ccc(OC)cc2)CC(C)C)CC1 (centres undefined) | 16.6% | / | -24.1% | / | 2.7%
COc1cc(OC)c2ccc(=O)oc2c1C(CC(=O)N1CCCC1)c1ccc(N(C)C)cc1 (centres undefined) | -3.9% | ? | ? | -29.5% | 10.3%
